Results filed as inconclusive are left out. Entries that show only a call come without a potency. Unmarked numbers belong to inactive results. Calls of active or inactive are those of the source. Calls follow the shape of the dose curve; as a rule, active = well fitted curve in the direction sought with a large enough effect; inconclusive = small, poorly fitted or top-dose-only effect, or another doubt; inactive = no such curve, though single readings can be large; an effect the other way counts as inactive or inconclusive.

From PubChem BioAssay (NCATS) come the findings set out here.

One experiment relates to CRL-7250. Nature of the experiment: qHTS assay to identify novel small-molecules to repurpose for Merkel cell carcinoma treatment (AID 1296009). Also: nearly all actives have a fitted effect of over 60% in size. The note with it: MCC and control cell lines, CellTiter-Glo viability, 72 h; at 44.8 µM (top of the series) unless noted. A digest of the protocol:
(§1)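 72 hr, 37 degree celsius; NPC 8-pt / MIPE 11-pt dose response; compound pinned in DMSO; CellTiter-Glo, 10 min RT, luminescence; normalized to no-cell and DMSO controls.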

A further experiment relates to C33A. Nature of the experiment: Primary qHTS to identify gynecologic anti-cancer compounds using libraries of approved drugs and bioactive compounds (AID 1345084). Also: nearly all actives have a fitted effect of over 55% in size. The settings on record: Gynecologic cancer cell panel viability, ATPlite luminescence, 48 h; series mostly up to 57.5 µM. Summed up: (§2)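 48 h compound exposure at 37 C, 5% CO2; five-point qHTS. ATPlite luminescence readout of cell ATP.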

In another experiment the test system is CAOV3. Described as above. The settings on record: Gynecologic cancer cell panel viability, ATPlite luminescence, 48 h; series mostly up to 57.5 µM. A digest of the protocol:
as §2

In another experiment the test system is CASKI. The description is as above. The settings on record: Gynecologic cancer cell panel viability, ATPlite luminescence, 48 h; series mostly up to 57.5 µM. Summed up: as §2
For a further experiment, the system named is Es-2. Described as above. The settings on record: Gynecologic cancer cell panel viability, ATPlite luminescence, 48 h; series mostly up to 57.5 µM. A digest of the protocol: as §2
The test system of a further experiment is HeLa. Described as above. The note with it: Gynecologic cancer cell panel viability, ATPlite luminescence, 48 h; series mostly up to 57.5 µM. A digest of the protocol:
as §2

For another experiment, the system named is MKL-1. Nature of the experiment: qHTS assay to identify novel small-molecules to repurpose for Merkel cell carcinoma treatment (AID 1296009). Also: nearly all actives have a fitted effect of over 60% in size. The note with it: MCC and control cell lines, CellTiter-Glo viability, 72 h; series mostly up to 46 µM. Summed up:
as §1

For a further experiment, the system named is MKL-2. The description is as above. The settings on record: MCC and control cell lines, CellTiter-Glo viability, 72 h; series mostly up to 46 µM. A digest of the protocol:
as §1

The next experiment has as its system UISO. The description is as above. The settings on record: MCC and control cell lines, CellTiter-Glo viability, 72 h; series mostly up to 46 µM. A digest of the protocol: as §1
Another experiment has as its system HACAT. Described as above. The settings on record: MCC and control cell lines, CellTiter-Glo viability, 72 h; at 44.8 µM (top of the series) unless noted. Summed up: as §1
The subject of another experiment is MCC-13. Described as above. The settings on record: MCC and control cell lines, CellTiter-Glo viability, 72 h; series mostly up to 46 µM. Summed up: as §1
In the next experiment the test system is MCC-26. Described as above. The note with it: MCC and control cell lines, CellTiter-Glo viability, 72 h; series mostly up to 46 µM. A digest of the protocol: as §1
Another experiment deals with NIH3T3. The experiment is described as above. The settings on record: MCC and control cell lines, CellTiter-Glo viability, 72 h; at 44.8 µM (top of the series) unless noted. Summed up: as §1
The next experiment concerns WaGa. The description is as above. The note with it: MCC and control cell lines, CellTiter-Glo viability, 72 h; series mostly up to 46 µM. A digest of the protocol: as §1
Potency is read from the fitted curve at half-maximal effect.

Turning to `CC(C)OC(=O)C(C(=O)OC(C)C)=C1SC=CS1`, the result in the experiment with CRL-7250 was inactive. The same measure, in the same setting: the result for `CN(C)[C@@H](CCOc1cccc2ccccc12)c1ccccc1` reads “inactive”. `CN(C)CCCOC1(Cc2ccccc2)CCCCCC1`: in the experiment on CRL-7250, the result was inactive. In the case of `O=c1ccc2ccccc2o1`, the outcome in the experiment on CRL-7250 was inactive. For the molecule `N[C@H](C(=O)O)[C@@H](O)c1ccc(O)c(O)c1`, the result in the experiment with CRL-7250 was inactive. The same measure, in the same setting: the result for `C1CCN2C[C@@H]3C[C@@H](CN4CCCC[C@@H]34)[C@H]2C1` reads “inactive”; that for `Cc1cc(C(C)(C)C)c(O)c(C)c1CC1=NCCN1`, “inactive”. Same read-out and setting: in the case of `c1ccc2c(c1)CCc1ccccc1N2` it was “inactive”; in that of `CCOC(=O)[C@H](CCc1ccccc1)N[C@H]1CS[C@H](c2cccs2)CN(CC(=O)O)C1=O`, “inactive”; in that of `CCn1cc(C(=O)O)c(=O)c2cc(F)c(N3CCN(C)CC3)cc21`, “inactive [at 17.4 µM]”.

As to `OC1C(O)C(O)C(O)C(O)C1O` (stereo not drawn), the molecule was classed as inactive in the experiment with CRL-7250. As to `CNC(=O)Oc1cccc2ccccc12`, the Potency entry in the experiment on C33A, with CAOV3, with CASKI, in the experiment with Es-2 and in the experiment with HeLa was “inactive” throughout.

On to `CCCCCCCCCCCCOS(=O)(=O)O`, for which the result in the experiment on CRL-7250 was inactive. Same read-out and setting: in the case of `CNC(=O)Oc1ccc2c(c1)[C@]1(C)CCN(C)[C@@H]1N2C` it was “inactive”.

With `O=C(O)CCC(=O)c1ccc(-c2ccccc2)cc1`, the result with CRL-7250 was inactive. Same read-out and setting: in the case of `COc1cc(N)c(Cl)cc1C(=O)NC1CCN(Cc2ccccc2)CC1` it was “inactive”; in that of `NC(CSCC(=O)O)C(=O)O` (stereo not drawn), “inactive”.

As for `CN1C[C@H](C(=O)N[C@]2(C)O[C@@]3(O)[C@@H]4CCCN4C(=O)[C@H](Cc4ccccc4)N3C2=O)C[C@@H]2c3cccc4[nH]cc(c34)C[C@H]21`, the call in the experiment with CRL-7250 was inactive. Take `CCCc1ncc(C[n+]2ccccc2C)c(N)n1`: in the experiment with CRL-7250, the molecule was called inactive. Turning to `O=C(O)c1cccc(-c2noc(-c3ccccc3F)n2)c1`, the result in the experiment with CRL-7250 was inactive. In the case of `O=c1[nH]c2cc(C(F)(F)F)c(N3CCOCC3)cc2n(CP(=O)(O)O)c1=O`, the call in the experiment with CRL-7250 was inactive. Still for that read-out and setting: the result for `CCN(CC)C(=O)c1cccc(C)c1` reads “inactive”.

`CCCCC(=O)O[C@]1(C(=O)CO)[C@@H](C)C[C@H]2[C@@H]3CCC4=CC(=O)C=C[C@]4(C)[C@@]3(F)[C@@H](O)C[C@@]21C`: the result with CRL-7250 was inactive.

On to `C[C@]12CC[C@H](O)CC1=CC[C@@H]1[C@@H]2CC[C@]2(C)C(=O)CC[C@@H]12`, for which the Potency entry with C33A, in the experiment with CAOV3, in the experiment on CASKI and in the experiment with Es-2 was “inactive” each time. Moreover, the Potency in the experiment with HeLa is 14.1 µM (active).

Regarding `c1ccc2c(c1)Sc1ccccc1N2CC1CN2CCC1CC2` (stereo not drawn), the Potency with MKL-1 is 23.7 µM (active); in the experiment on MKL-2 it was 11.9 µM (active); in the experiment with UISO, 26.6 µM (active); with Es-2 it was 35.5 µM (active).

Consider `O=C(CCCN1CCN(c2ccccn2)CC1)c1ccc(F)cc1`, for which the call in the experiment with CRL-7250 was inactive.

For `O[C@@H](COc1cccc2ncccc12)CN1CCN(C2c3ccccc3[C@@H]3[C@H](c4ccccc42)C3(F)F)CC1` (stereo partly drawn), the call with CRL-7250 was inactive. The same measure, in the same setting: in the case of `COc1ccc(C(Cl)=C(c2ccc(OC)cc2)c2ccc(OC)cc2)cc1` it was “inactive”; in that of `CCCCCCCCCCCCCCCCCCOCC(O)CO` (stereo not drawn), “inactive”.

`CC[C@H](O)C(C[C@H](C)N(C)C)(c1ccccc1)c1ccccc1`: the Potency entry in the experiment on C33A, in the experiment on Es-2 and with HeLa was “inactive” each time. Regarding `CCCCN(CCCC)C(C(N)=O)c1ccc(OC)cc1` (stereo not drawn), the molecule was classed as inactive with CRL-7250. Same read-out and setting: in the case of `N[C@@H](CSSC[C@H](N)C(=O)O)C(=O)O` it was “inactive [at 0.588 µM]”. For `N[C@@H](Cc1c[nH]c2ccc(O)cc12)C(=O)O`, in the experiment with CRL-7250, the result was inactive. `O=C1[C@H]2CCCC[C@H]2C(=O)N1CCCCN1CCN(c2nsc3ccccc23)CC1`: the call in the experiment with CRL-7250 was inactive.

As for `CC(C)(O)C(Cl)(Cl)Cl`, the molecule was called inactive in the experiment on HACAT and in the experiment on NIH3T3. Moreover, the Potency entry in the experiment with MCC-13, with MCC-26, in the experiment on MKL-1, in the experiment on MKL-2, in the experiment with UISO and in the experiment on WaGa was “inactive” throughout. The Potency result in the experiment with C33A, with CAOV3, with CASKI, in the experiment on Es-2 and with HeLa was “inactive” each time. In the case of `COc1cc([C@H]2Oc3cc([C@H]4Oc5cc(O)cc(O)c5C(=O)[C@@H]4O)ccc3O[C@@H]2CO)ccc1O`, in the experiment with CRL-7250, the call was inactive. With `CCC(C)(C)c1ccc(CC(C)CN2C[C@@H](C)O[C@@H](C)C2)cc1` (stereo partly drawn), the outcome in the experiment with CRL-7250 was inactive. Regarding `CCCCCCCCCCCCCCCCC(C(=O)O)C(O)(CC(=O)O)C(=O)O` (stereo not drawn), the molecule was called inactive with CRL-7250.
